In ChEMBL document CHEMBL3988442, “University of Dundee, Small-Polar-MMV Screening Library” (2021) one finds Percent Effect data, which are given here for eleven compounds.

Molecules are shown by their SMILES. For some of these results: Results with a measured potency or affinity are listed apart.

Holding throughout (parameters): scale not given: direction of the effect not stated beside the values
For assay [1], the target named is Protein translocase subunit SecA (Escherichia coli (strain K12)) (UniProt P10408). Put plainly: Assay to Identify E. coli SecA ATPase Inhibitors. In kind it is functional. The note with it: 30 µM.
For assay [2], the target named is T1, Ubiquitin-activating enzyme e1, putative (Leishmania donovani (strain BPK282A1)) (UniProt E9BSI1).
T1 sequence (whole entry): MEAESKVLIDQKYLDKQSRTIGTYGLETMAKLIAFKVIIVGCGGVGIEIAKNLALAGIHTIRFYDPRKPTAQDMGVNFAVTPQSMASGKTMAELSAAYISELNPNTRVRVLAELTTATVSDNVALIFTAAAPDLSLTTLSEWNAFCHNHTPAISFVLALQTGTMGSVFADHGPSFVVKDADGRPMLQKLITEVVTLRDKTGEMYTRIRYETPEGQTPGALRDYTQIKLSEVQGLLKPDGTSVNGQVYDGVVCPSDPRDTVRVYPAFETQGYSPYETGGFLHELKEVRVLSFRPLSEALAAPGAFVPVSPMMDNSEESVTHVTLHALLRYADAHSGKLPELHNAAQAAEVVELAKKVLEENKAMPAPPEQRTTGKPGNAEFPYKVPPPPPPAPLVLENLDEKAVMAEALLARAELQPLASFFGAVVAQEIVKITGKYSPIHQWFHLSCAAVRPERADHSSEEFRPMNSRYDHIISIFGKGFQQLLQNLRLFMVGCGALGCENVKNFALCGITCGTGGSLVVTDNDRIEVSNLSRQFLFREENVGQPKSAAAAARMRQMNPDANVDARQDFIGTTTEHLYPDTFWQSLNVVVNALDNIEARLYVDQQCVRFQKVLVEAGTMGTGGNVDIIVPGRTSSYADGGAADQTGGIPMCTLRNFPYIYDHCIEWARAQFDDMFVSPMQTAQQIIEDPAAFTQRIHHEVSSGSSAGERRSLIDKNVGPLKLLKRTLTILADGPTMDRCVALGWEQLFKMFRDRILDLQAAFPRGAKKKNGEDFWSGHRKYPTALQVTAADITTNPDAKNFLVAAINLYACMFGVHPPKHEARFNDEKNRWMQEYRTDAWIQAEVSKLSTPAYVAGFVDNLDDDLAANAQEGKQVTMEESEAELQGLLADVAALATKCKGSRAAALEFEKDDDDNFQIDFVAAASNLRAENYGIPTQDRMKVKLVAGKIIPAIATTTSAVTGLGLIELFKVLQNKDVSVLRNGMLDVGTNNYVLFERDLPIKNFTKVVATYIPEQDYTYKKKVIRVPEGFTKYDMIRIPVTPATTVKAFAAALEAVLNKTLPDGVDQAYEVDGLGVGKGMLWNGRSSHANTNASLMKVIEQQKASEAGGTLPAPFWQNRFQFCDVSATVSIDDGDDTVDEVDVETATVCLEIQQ
Put plainly: Leishmania donovani Ubiquitin Activating Enzyme (LdE1). The format is functional. The following applies: 30 µM.

Assay [3] addresses AMP-activated protein kinase, AMPK (Homo sapiens) (UniProt P54646+O43741+P54619+Q9UGJ0+Q9Y478+Q13131+Q9UGI9). Put plainly: AMP-dependent Kinase enzyme assay. An in vitro enzyme assay that detects ADP turnover that is directly proportional to AMPK activity. This uses naive AMPK that is activated during the assay with MK-8722. The format is functional. The following applies: 30 µM.

In assay [4] the target is Sialic acid-binding Ig-like lectin 9 (Homo sapiens) (UniProt Q9Y336). As to the kind of experiment: Hs-Siglec9 ALPHAscreen SOP 20170721. The following applies: 10 µM.
Assay [5] deals with Trypanosoma cruzi. Put plainly: Trypanosoma cruzi phosphomannomutase and mannose-1-phosphate guanylyltransferase assay. The format is functional. The following applies: 10 µM.
Assay [6] has as its target T2, Arginase-2, mitochondrial (Homo sapiens) (UniProt P78540).
T2 sequence (whole entry): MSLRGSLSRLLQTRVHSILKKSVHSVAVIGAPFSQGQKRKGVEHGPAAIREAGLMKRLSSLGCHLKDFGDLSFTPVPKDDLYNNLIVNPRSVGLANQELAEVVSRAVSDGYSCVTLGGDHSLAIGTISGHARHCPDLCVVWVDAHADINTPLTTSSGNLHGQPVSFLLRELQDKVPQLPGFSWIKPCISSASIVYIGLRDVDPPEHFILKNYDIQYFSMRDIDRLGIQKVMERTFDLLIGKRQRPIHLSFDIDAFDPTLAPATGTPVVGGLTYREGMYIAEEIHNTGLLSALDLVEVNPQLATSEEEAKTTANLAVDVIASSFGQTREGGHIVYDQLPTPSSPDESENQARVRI
Put plainly: in vitro enzyme assay to detect the production of urea directly proportional to the activity of Arginase II. Note: in the data most compounds retested in dose-response had high values. The format is functional. The following applies: 33.3 µM.

Assay [7] has as its target T3, Proteasome subunit beta (Trypanosoma cruzi) (UniProt O96673).
T3 sequence (whole entry): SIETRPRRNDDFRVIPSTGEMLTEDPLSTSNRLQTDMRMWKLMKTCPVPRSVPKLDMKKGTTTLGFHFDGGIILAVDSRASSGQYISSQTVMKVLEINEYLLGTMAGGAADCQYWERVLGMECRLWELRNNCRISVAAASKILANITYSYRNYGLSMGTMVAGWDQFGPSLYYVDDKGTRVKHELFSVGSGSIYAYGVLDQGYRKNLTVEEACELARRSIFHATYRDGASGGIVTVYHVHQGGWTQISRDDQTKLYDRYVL
Put plainly: Trypanosoma cruzi proteasome chymotrypsin-like activity (TcProtChymo) assay. Note: in the data most compounds retested in dose-response had high values. The following applies: 9.37 µM. The format is functional.

For assay [8], the species on record is Homo sapiens. As to the kind of experiment: To identify inhibition of the IFN signalling (Jak-Stat) pathway via expression of an eGFP reporter gene under the control of an IFN-stimulated response element (ISRE) containing MxA promoter. The format is functional. The note with it: 30 µM.
The target of assay [9] is T4, Tyrosyl-tRNA synthetase, putative (Trypanosoma cruzi (strain CL Brener)) (UniProt Q4DSP6).
T4 sequence (whole entry): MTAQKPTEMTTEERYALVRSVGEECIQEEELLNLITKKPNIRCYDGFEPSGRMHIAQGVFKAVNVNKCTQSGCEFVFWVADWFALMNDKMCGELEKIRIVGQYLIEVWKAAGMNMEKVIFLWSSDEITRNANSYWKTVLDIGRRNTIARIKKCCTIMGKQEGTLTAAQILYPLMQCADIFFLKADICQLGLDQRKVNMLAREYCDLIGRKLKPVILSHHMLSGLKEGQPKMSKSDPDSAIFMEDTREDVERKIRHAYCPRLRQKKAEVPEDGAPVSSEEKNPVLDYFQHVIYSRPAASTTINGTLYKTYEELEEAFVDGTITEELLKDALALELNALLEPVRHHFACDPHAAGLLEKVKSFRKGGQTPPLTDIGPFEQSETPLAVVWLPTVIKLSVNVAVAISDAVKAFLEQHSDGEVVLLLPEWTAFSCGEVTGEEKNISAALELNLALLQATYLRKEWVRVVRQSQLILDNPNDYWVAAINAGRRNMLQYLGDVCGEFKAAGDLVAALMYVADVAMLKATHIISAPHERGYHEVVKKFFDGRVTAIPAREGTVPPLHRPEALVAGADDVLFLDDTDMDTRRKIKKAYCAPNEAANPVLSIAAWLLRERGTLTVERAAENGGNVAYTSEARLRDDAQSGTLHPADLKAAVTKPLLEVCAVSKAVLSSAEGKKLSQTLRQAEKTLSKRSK
As to the kind of experiment: Trypanosoma cruzi tyrosyl tRNA synthetase (TcYRS) _High Tyrosine SOP. Note: in the data most compounds retested in dose-response had high values. In kind it is functional. The following applies: 30 µM.

Assay [10] addresses T4, Tyrosyl-tRNA synthetase, putative (Trypanosoma cruzi (strain CL Brener)). Put plainly: Trypanosoma cruzi tyrosyl tRNA synthetase (TcYRS) SOP. The format is functional. The following applies: 30 µM.
Assay [11] has as its target Chromo domain-containing protein 1 (Saccharomyces cerevisiae (strain ATCC 204508 / S288c) (Baker's yeast)) (UniProt P32657). Put plainly: ScCHD-1 Enzyme Inhibition Assay. Note: in the data most compounds retested in dose-response had high values. The note with it: 30 µM. In kind it is functional.

Protein translocase subunit SecA (Escherichia coli (strain K12)), sequence (P10408 whole entry): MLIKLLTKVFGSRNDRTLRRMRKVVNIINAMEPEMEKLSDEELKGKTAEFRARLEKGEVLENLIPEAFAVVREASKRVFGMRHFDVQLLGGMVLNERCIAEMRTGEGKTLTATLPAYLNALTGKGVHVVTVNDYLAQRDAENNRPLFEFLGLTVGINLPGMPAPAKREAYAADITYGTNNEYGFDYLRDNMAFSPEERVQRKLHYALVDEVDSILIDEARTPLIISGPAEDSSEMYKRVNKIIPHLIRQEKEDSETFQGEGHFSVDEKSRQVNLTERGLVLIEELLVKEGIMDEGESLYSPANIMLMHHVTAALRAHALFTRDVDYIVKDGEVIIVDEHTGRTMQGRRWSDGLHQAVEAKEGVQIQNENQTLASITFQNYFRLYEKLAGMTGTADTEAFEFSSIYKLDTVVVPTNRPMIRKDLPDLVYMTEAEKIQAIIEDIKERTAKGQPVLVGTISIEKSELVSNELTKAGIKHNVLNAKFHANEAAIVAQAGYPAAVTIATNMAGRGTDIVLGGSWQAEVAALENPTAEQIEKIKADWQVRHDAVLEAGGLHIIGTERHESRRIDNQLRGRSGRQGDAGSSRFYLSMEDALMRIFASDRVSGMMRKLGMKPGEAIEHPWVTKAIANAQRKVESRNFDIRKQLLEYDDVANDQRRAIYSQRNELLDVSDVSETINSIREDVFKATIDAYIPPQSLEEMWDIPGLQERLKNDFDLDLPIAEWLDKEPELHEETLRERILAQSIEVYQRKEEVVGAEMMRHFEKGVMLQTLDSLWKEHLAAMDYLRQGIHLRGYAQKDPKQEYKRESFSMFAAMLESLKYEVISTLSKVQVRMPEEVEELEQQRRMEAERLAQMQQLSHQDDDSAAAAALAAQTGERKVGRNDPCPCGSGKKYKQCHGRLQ
Chromo domain-containing protein 1 (Saccharomyces cerevisiae (strain ATCC 204508 / S288c) (Baker's yeast)), sequence (P32657 whole entry, the tested form may be a part): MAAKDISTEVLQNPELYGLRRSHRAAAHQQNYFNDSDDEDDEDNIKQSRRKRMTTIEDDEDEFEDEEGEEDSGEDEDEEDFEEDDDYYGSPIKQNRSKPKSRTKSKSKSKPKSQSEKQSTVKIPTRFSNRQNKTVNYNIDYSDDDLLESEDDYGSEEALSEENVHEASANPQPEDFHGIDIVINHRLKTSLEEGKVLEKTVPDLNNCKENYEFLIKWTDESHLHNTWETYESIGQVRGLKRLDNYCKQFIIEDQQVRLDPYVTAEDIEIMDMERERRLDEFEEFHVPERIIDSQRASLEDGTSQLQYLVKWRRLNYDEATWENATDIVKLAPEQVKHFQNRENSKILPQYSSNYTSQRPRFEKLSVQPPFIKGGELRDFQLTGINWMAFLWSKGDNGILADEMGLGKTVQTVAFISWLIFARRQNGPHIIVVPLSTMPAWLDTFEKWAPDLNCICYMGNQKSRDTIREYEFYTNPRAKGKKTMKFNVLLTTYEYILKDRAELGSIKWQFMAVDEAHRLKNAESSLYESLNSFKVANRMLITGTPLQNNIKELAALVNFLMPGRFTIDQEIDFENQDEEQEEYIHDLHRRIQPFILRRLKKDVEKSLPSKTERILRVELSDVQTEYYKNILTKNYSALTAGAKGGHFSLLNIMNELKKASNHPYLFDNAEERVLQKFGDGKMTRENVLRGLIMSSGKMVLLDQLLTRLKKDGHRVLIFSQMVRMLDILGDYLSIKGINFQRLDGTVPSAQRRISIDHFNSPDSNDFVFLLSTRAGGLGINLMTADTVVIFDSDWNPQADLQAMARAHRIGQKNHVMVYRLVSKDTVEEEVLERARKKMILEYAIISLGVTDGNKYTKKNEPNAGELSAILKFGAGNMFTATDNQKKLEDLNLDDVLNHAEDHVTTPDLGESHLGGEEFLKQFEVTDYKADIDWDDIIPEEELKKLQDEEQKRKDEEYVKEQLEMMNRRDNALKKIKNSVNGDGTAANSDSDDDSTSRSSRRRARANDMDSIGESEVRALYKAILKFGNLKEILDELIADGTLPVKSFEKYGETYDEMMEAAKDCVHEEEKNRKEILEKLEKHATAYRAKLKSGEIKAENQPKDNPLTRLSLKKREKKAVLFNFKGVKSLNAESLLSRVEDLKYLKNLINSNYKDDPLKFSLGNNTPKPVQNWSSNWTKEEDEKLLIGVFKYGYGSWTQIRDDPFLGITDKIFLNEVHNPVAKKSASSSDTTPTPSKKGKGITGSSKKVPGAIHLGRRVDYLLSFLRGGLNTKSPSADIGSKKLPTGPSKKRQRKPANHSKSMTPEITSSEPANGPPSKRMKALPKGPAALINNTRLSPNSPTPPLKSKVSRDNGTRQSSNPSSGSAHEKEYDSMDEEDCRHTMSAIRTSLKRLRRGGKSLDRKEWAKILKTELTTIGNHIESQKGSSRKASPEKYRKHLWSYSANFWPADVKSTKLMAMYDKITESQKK
Sialic acid-binding Ig-like lectin 9 (Homo sapiens), sequence (Q9Y336 whole entry): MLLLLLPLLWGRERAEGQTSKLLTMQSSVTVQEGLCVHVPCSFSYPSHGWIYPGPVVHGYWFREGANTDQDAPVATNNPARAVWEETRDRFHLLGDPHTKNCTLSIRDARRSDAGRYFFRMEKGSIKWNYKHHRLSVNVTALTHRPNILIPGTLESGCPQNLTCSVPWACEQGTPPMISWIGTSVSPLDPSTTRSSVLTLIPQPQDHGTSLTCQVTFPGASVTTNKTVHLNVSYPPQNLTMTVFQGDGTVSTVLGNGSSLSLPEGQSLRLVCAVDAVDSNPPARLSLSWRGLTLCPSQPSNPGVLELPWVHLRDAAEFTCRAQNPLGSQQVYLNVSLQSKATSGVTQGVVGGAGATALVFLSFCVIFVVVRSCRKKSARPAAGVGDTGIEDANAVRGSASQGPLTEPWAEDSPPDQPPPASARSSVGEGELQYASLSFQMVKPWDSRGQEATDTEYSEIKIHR

For the compound `CCOCC(O)CN1CCN(C(=O)c2cc(F)ccc2C)CC1` (stereo unspecified), the Percent Effect in assay [1] was -1.68%; in assay [2], 0%; in assay [3], -2.69%; in assay [4], -1.76%; in [5], 0.187%; in assay [6] it was 0%. Also, the Percent Effect in [7] is -3.72%; in assay [8], -13.3%; in assay [9], 0.971%; in assay [10], 2.44%; in assay [11], 2.5%.
For `N#Cc1ccnc(N2CCN(CC(O)c3cccc(F)c3)CC2)c1` (stereo unspecified), the Percent Effect in [1] is -4.31%; in [2], 2.7%; in [3], 0.651%; in assay [4], -0.828%; in [5] it was -3.42%; in assay [6] it was 3.72%. Further, the Percent Effect was 2.83% in assay [7]; -1.26% in [8]; 5.38% in [9]; 11.1% in assay [10]; -2.53% in [11].
As for `CCCNC(=O)COc1ccc(C)cn1`, the Percent Effect in assay [1] is -4.18%; in assay [2], 11%; in [3], -5.89%; in assay [4] it was 4.96%; in [5] it was 4.76%; in assay [6], -0.798%. Also, the Percent Effect in assay [7] was 6.59%; in assay [8], -7.03%; in assay [9], 6.25%; in assay [10] it was -3.7%; in [11] it was -11.8%.
On to `COc1ccc(OCc2nc(C(=O)N3CC(O)C3)co2)cc1`, for which the Percent Effect in [1] was -5.91%; in assay [2] it was 5.41%; in assay [3], 4.37%; in assay [4], 4.07%; in assay [5] it was 1.74%; in assay [6], 1.43%. Also, the Percent Effect in assay [7] was 3.28%; in [8] it was 2.54%; in assay [9], 4.76%; in assay [10], 2.44%; in [11], -0.668%.
Regarding `Cc1ccccc1CC1(CO)CCCN(c2ncccc2C#N)C1` (stereo unspecified), the Percent Effect in assay [1] was -2.63%; in [2] it was 0%; in assay [3], 3.1%; in assay [4], 0.621%; in assay [5] it was -5.21%; in assay [6], 1.43%. Moreover, the Percent Effect in [7] was 17.1%; in [8], 27.8%; in assay [9], 3.7%; in [10], 7.32%; in [11], -1.78%.
Consider `COc1ccc(NC(C)C(=O)N2CCN(c3ncccn3)CC2)cn1` (stereo unspecified), for which the Percent Effect is -5.21% in assay [1]; 8.22% in [2]; -137% in [3]; -2.83% in assay [4]; 3.13% in [5]; 8.18% in assay [6]. The Percent Effect in assay [7] is 0.71%; in [8], -4.13%; in assay [9], 3.23%; in assay [10], 7.5%; in assay [11], -3.06%.
With `COc1ncccc1C(=O)N1CC[C@H]2C[C@@H](C)O[C@@H]2C1`, the Percent Effect was -0.702% in assay [1]; 17.3% in assay [2]; 0.286% in assay [3]; -4.21% in [4]; -0.589% in assay [5]; -6.51% in assay [6]. The Percent Effect in assay [7] was 15.5%; in assay [8], -1.15%; in assay [9], 3.17%; in assay [10] it was 10.3%; in assay [11], -9.15%.
Regarding `CCNC(=O)N1CCCCC1CCO` (stereo unspecified), the Percent Effect was 1.22% in assay [1]; 8.11% in assay [2]; -0.623% in [3]; 17.1% in [4]; 5.99% in assay [5]; 6.67% in assay [6]. The Percent Effect in assay [7] was -0.69%; in assay [8] it was -3.81%; in assay [9], 0.529%; in assay [10], 7.32%; in assay [11], -10.1%.
As for `CSc1ncccc1C(=O)N1CCC(c2nc3c(C)cccc3[nH]2)CC1`, the Percent Effect in [1] is -5.33%; in [2], 20.8%; in assay [3], 6.84%; in assay [4], 10.4%; in assay [5] it was 3.83%; in assay [6], -5.52%. Also, the Percent Effect was 16.1% in assay [7]; 3.12% in [8]; 7.53% in [9]; 13.6% in [10]; -10.4% in [11].
As for `CCN(CC(=O)NC)S(=O)(=O)N1CCCCCC1`, the Percent Effect was -5.53% in assay [1]; 10.8% in assay [2]; -3.76% in [3]; 4.7% in [4]; -0.489% in assay [5]; 3.72% in assay [6]. In addition, the Percent Effect in assay [7] was 6.61%; in assay [8] it was 8.47%; in assay [9], 4.3%; in [10] it was 13.6%; in assay [11] it was -2.62%.
Regarding `COCC(=O)N1CC[C@@H]2O[C@@H](COCc3csc(C)n3)CC[C@@H]21`, the Percent Effect in assay [1] is -2.35%; in assay [2], 13.5%; in assay [3], 4.29%; in assay [4], -14.3%; in assay [5], -2.25%; in [6] it was 7.96%. The Percent Effect in [7] is 26.9%; in [8], -1.3%; in assay [9], 8.65%; in [10], 12.8%; in assay [11] it was -4.47%.
